Experimental data taken from PubChem BioAssay AID1159580 (chemical genetic matrix, 2015).
Several values for one entry are separate records, joined by “and”; a condition that tells them apart may be missing. Equal values may be shown once. Hit rate of the full screen: of about 5,500 compounds, about 2,000 (36%) were called active. Another 18% or so got no clear call; they are omitted. No stated cut-off is given here; in the data, active means normalized growth mostly below about 0.91 (no sharp cut-off); inconclusive means no clear call, values can overlap the other calls; inactive means mostly above about 0.92. Some of the results follow.

Assay: chemical genetic growth profiling, strain panel (AID 1159580);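 further: tested at 20 µM; growth read once vehicle control cultures reached saturation at 30 °C; 1 = growth at the plate median or of vehicle wells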
Settings: S. cerevisiae deletion strains, growth OD

Measured: normalized growth

C#CCCCCCCCCCCCC(O)CC(O)COC(C)=O (stereo unspecified)
active: locus YAL021C, strain ccr4, stronger effect = lower value 0.766 | locus YAL026C, strain drs2, stronger effect = lower value 0.906 | locus YAL030W, strain snc1, stronger effect = lower value 0.526 | locus YBL061C, strain skt5, stronger effect = lower value 0.841 | locus YBR009C, strain hhf1, stronger effect = lower value 0.263 | locus YBR023C, strain chs3, stronger effect = lower value 0.756 | locus YBR279W, strain paf1, stronger effect = lower value 0.87 | locus YCL011C, strain gbp2, stronger effect = lower value 0.32 | locus YCL016C, strain dcc1, stronger effect = lower value 0.805 | locus YCL069W, strain vba3, stronger effect = lower value 0.852 | locus YDL005C, strain med2, stronger effect = lower value 0.103 | locus YDR101C, strain arx1, stronger effect = lower value 0.916 | locus YDR137W, strain rgp1, stronger effect = lower value 0.63 | locus YDR159W, strain sac3, stronger effect = lower value 0.289 | locus YDR195W, strain ref2 0.482 | locus YDR297W, strain sur2, stronger effect = lower value 0.571 | locus YDR318W, strain mcm21, stronger effect = lower value 0.889 | locus YDR335W, strain msn5, stronger effect = lower value 0.913 | locus YDR392W, strain spt3, stronger effect = lower value 0.21 | locus YEL003W, strain gim4, stronger effect = lower value 0.376 | locus YEL061C, strain CIN8 (second series), stronger effect = lower value 0.872 | locus YER015W, strain faa2, stronger effect = lower value 0.714 | locus YER016W, strain bim1, stronger effect = lower value 0.861 | locus YER155C, strain BEM2 (second series), stronger effect = lower value 0.461 | locus YGL078C, strain dbp3, stronger effect = lower value 0.881 | locus YGL086W, strain mad1, stronger effect = lower value 0.91 | locus YGL173C, strain kem1, stronger effect = lower value 0.539 | locus YGL227W, strain vid30, stronger effect = lower value 0.72 | locus YGL240W, strain doc1, stronger effect = lower value 0.727 | locus YGL253W, strain hxk2, stronger effect = lower value 0.788 | locus YHR027C, strain rpn1, stronger effect = lower value 0.82 | locus YHR142W, strain chs7, stronger effect = lower value 0.624 | locus YJL095W, strain BCK1 (second series), stronger effect = lower value 0.216 | locus YJL129C, strain trk1, stronger effect = lower value 0.213 | locus YJL164C, strain tpk1, stronger effect = lower value 0.258 | locus YJL166W, strain qcr8, stronger effect = lower value 0.283
inactive: locus YAL013W, strain DEP1, stronger effect = lower value 0.98 | locus YBR021W, strain FUR4, stronger effect = lower value 0.925 | locus YBR171W, strain sec66, stronger effect = lower value 0.962 | locus YBR229C, strain ROT2, stronger effect = lower value 0.982 | locus YBR231C, strain swc5, stronger effect = lower value 0.962 | locus YCL029C, strain bik1, stronger effect = lower value 0.954 | locus YCR088W, strain abp1, stronger effect = lower value 0.947 | locus YDL035C, strain GPR1, stronger effect = lower value 0.908 | locus YDL040C, strain nat1, stronger effect = lower value 0.973 | locus YDL074C, strain BRE1, stronger effect = lower value 0.857 | locus YDL101C, strain DUN1, stronger effect = lower value 0.975 | locus YDL134C, strain PPH21, stronger effect = lower value 0.972 | locus YDL185W, strain tfp1, stronger effect = lower value 0.963 | locus YDL192W, strain arf1, stronger effect = lower value 0.928 | locus YDR001C, strain nth1, stronger effect = lower value 0.999 | locus YDR069C, strain doa4, stronger effect = lower value 1.02 | locus YDR150W, strain NUM1, stronger effect = lower value 0.992 | locus YDR162C, strain NBP2, stronger effect = lower value 0.945 | locus YDR334W, strain swr1, stronger effect = lower value 1.04 | locus YDR388W, stronger effect = lower value 0.967 | locus YDR502C, strain sam2, stronger effect = lower value 0.923 | locus YEL037C, strain rad23, stronger effect = lower value 0.997 | locus YEL061C, strain CIN8, stronger effect = lower value 0.989 | locus YER110C, stronger effect = lower value 0.965 | locus YER111C, strain swi4, stronger effect = lower value 0.927 | locus YER155C, strain BEM2, stronger effect = lower value 0.988 | locus YER167W, strain BCK2, stronger effect = lower value 0.953 | locus YFR010W, strain ubp6, stronger effect = lower value 1.03 | locus YGL167C, strain pmr1, stronger effect = lower value 0.939 | locus YGL248W, strain PDE1, stronger effect = lower value 0.976 | locus YGR078C, strain PAC10, stronger effect = lower value 0.905 | locus YGR135W, strain pre9, stronger effect = lower value 0.918 | locus YGR229C, strain SMI1, stronger effect = lower value 0.954 | locus YGR252W, strain gcn5, stronger effect = lower value 0.831 | locus YHR013C, strain ard1, stronger effect = lower value 1.13 | locus YHR030C, strain SLT2, stronger effect = lower value 0.98 and 0.998 | locus YHR079C, strain IRE1 (second series), stronger effect = lower value 0.942 | locus YHR079C, strain IRE1, stronger effect = lower value 0.969 | locus YHR094C, strain hxt1, stronger effect = lower value 0.97 | locus YHR129C, strain ARP1, stronger effect = lower value 0.978 | locus YHR200W, strain rpn10, stronger effect = lower value 0.945 | locus YIL066C, strain RNR3, stronger effect = lower value 0.885 | locus YIL073C, strain SPO22, stronger effect = lower value 0.917 | locus YIL125W, strain kgd1, stronger effect = lower value 0.965 | locus YIR030C, strain dcg1, stronger effect = lower value 0.962 | locus YJL092W, strain hpr5, stronger effect = lower value 0.963 | locus YJL095W, strain BCK1, stronger effect = lower value 0.935 and 1 | locus YJL115W, strain asf1, stronger effect = lower value 0.975 | locus YJL134W, strain LCB3, stronger effect = lower value 0.997 | locus YJL154C, strain vps35, stronger effect = lower value 1.01 | locus YJL168C, strain set2, stronger effect = lower value 0.966 | locus YJL187C, strain SWE1 (second series), stronger effect = lower value 0.954 | locus YJR043C, strain POL32, stronger effect = lower value 0.897 | locus YJR066W, strain TOR1, stronger effect = lower value 0.957 | locus YJR075W, strain HOC1, stronger effect = lower value 0.947
